Test results as given in PubChem BioAssay (NCATS).
Where “and” joins values, the source holds several entries; their conditions need not be identical. Equal entries are not always repeated. Inconclusive results are not listed. Calls of active or inactive are those of the source. Unless noted, calls follow the shape of the dose curve; as a rule, active = well fitted curve in the direction sought with a large enough effect; inconclusive = small, poorly fitted or top-dose-only effect, or another doubt; inactive = no such curve, though single readings can be large; an effect the other way counts as inactive or inconclusive.

Experiments:
[1] = qHTS for Inhibitors of Plasmodium falciparum (DD2) proliferation (AID 504314);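 also: parasite DNA measured by SYBR Green fluorescence after red cell lysis; plate controls were DMSO vehicle for no effect and artemisinin wells for full effect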
Procedure, shortened: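 Fluorescence read-out (ex 485/em 535 nm) of SYBR Green-stained parasite DNA quantifies intraerythrocytic growth. Cultures at 0.3% parasitemia and 2.5% hematocrit were treated for 72 h; data normalized to DMSO and 0.29 uM artemisinin wells.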

[2] = qHTS for Inhibitors of Plasmodium falciparum (GB4) proliferation (AID 504315);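 also: 0% = DMSO vehicle and -100% = 0.29 µM artemisinin control; nearly all actives have a fitted effect of over 50% in size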
Procedure, shortened: (§1)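 Erythrocytes infected with P. falciparum line (0.3% parasitemia, 2.5% hematocrit final) incubated with compounds 72 h at 37 °C, 5% CO2; SYBR Green lysis buffer added, fluorescence read next day. Normalized to 0.29 uM artemisinin and DMSO.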

[3] = qHTS for Inhibitors of Plasmodium falciparum (7G8) proliferation (AID 504316);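 also: series mostly up to about 6.7 µM; 0% = DMSO vehicle and -100% = 0.29 µM artemisinin full kill; nearly all actives have a fitted effect of over 65% in size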
Procedure, shortened: as §1

[4] = qHTS for Inhibitors of Plasmodium falciparum (HB3) proliferation (AID 504318);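 also: 0% = DMSO vehicle and -100% = artemisinin control; nearly all actives have a fitted effect of over 60% in size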
Procedure, shortened: as §1

[5] = qHTS for Inhibitors of Plasmodium falciparum (CP250) proliferation (AID 504320);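 also: plate controls were DMSO vehicle for no effect and 0.29 µM artemisinin control for full effect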
Procedure, shortened: as §1

[6] = target: Atrial natriuretic peptide receptor 1 (Homo sapiens) (UniProt P16066); experiment: Natriuretic polypeptide receptor (hNpr1) antagonism - Pilot CMLD screen (AID 1347052; calls by dose curve;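 also: HEK293 cells with hNpr1 stimulated by hNppA peptide at 0.1 nM; cGMP level read as GloSensor luciferase luminescence after agonist stimulation; series mostly up to about 9.2 µM; % is scaled to controls: 0 for no effect and ±100 for the full control effect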)
Chain of Atrial natriuretic peptide receptor 1 (Homo sapiens) (P16066 whole entry, looked up): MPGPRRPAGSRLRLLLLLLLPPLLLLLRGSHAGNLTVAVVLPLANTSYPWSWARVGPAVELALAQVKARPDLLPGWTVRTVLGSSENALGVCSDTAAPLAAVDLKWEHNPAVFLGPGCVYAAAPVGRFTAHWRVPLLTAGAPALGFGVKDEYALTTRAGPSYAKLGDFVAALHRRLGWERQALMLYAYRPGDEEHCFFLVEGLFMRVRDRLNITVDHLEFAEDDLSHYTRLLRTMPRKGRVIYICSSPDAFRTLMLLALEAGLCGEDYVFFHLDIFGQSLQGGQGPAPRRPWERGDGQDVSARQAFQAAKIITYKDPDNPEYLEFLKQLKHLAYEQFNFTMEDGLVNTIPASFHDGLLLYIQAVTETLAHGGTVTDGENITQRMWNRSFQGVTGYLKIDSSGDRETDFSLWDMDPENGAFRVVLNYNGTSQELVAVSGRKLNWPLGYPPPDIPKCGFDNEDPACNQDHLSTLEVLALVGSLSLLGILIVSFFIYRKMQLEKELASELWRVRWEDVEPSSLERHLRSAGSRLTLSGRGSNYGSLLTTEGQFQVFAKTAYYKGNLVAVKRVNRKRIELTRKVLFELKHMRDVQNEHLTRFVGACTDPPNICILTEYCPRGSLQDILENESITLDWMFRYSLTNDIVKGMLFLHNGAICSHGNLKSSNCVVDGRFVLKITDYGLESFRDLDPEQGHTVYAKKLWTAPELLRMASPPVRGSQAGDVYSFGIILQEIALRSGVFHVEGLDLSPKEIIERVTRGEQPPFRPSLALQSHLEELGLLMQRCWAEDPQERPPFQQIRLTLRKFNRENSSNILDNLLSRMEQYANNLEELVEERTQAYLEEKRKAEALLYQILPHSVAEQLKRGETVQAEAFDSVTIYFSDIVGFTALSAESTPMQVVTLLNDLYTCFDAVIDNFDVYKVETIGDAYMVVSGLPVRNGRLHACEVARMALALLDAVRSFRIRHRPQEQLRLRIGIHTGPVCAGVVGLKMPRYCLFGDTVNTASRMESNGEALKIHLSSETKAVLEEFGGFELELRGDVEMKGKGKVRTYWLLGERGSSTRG

C#CC1(O)C(OC)=CC2C(=O)C1C(c1ccccc1)C2C (stereo not given)
inactive: Potency [1] | Potency [2] | Potency [3] | Potency [4] | Potency [5] | Potency [6]

C=C(CCN1C=C(C(C)=O)C(c2ccccc2)NC1=O)c1ccc(OC)cc1 (stereo not given)
inactive: Potency [1] | Potency [2] | Potency [3] | Potency [4] | Potency [5] | Potency [6]

C=C(C)CO[C@H]1C=C[C@@H](c2ccccc2)O[C@H]1CO
inactive: Potency [1] | Potency [2] | Potency [3] | Potency [4] | Potency [5] | Potency [6]

CC(=O)C1=C(C)N(Cc2ccccc2)C(=O)NC1c1cccc(F)c1 (stereo not given)
inactive: Potency [1] | Potency [2] | Potency [3] | Potency [4] | Potency [5] | Potency [6]

COc1ccc(-c2nc3c(c4c2C[C@H](c2ccccc2)OC4)CN(C(=O)Nc2cccc(C#N)c2)CC3)c(C)c1
inactive: activity, negative = inhibition [1] 2.23% [at 1.12 µM] | Potency [2] | Potency [3] | Potency [4] | Potency [5] | Potency [6]

CCN1C(=NCC(C)C)N[C@H](c2ccccc2)[C@H](C(=O)OC)[C@H]1C
inactive: Potency [1] | Potency [2] | Potency [3] | Potency [4] | Potency [5] | Potency [6]

C=CCN1C(=O)[C@]2(OCCC=C[C@H]2C)c2c(Br)cccc21
inactive: Potency [1] | Potency [2] | Potency [3] | Potency [4] | Potency [5] | Potency [6]

COC(=O)C[C@H]1c2ccccc2[C@@H]2C(=C[C@@H](C)[C@H]3C(=O)NC(=O)[C@H]32)N1C(=O)OC
inactive: Potency [1] | Potency [2] | Potency [3] | Potency [4] | Potency [5] | Potency [6]

COCCN1C(=O)N(C)C(c2ccccc2)C(C(C)=O)=C1C (stereo not given)
inactive: Potency [1] | Potency [2] | Potency [3] | Potency [4] | Potency [5] | Potency [6]

COc1ccc(COC(=O)NN=C2C[C@@H](O)[C@@H](O)[C@@H]3[C@H]4C(=O)N(c5ccc(F)cc5F)C(=O)[C@@H]4CC[C@H]23)cc1
inactive: Potency [1] | Potency [2] | Potency [3] | Potency [4] | Potency [5] | Potency [6]

CCOC(=O)CN1C(=O)NC(c2cccs2)C(C(=O)OC)=C1C (stereo not given)
inactive: Potency [1] | Potency [2] | Potency [3] | Potency [4] | Potency [5] | Potency [6]

CCOC(=O)CN1C(=O)N[C@@H](c2ccccc2)[C@H](C(C)=O)[C@H]1C
inactive: Potency [1] | Potency [2] | Potency [3] | Potency [4] | Potency [5] | Potency [6]

C#CCNC(=O)[C@H]1C=C(OC)C(=O)C[C@H](c2ccccc2)[C@H]1C
inactive: Potency [1] | Potency [2] | Potency [3] | Potency [4] | Potency [5] | Potency [6]

CC=COC(=O)N[C@@H](c1ccccc1)[C@]1(C(C)=O)CCCC1=O
inactive: Potency [1] | Potency [2] | Potency [3] | Potency [4] | Potency [5] | Potency [6]

CCCC=CC1C(=O)[C@@H]2O[C@H]2C2(OCC(CC)(CC)CO2)C1CO (stereo not given in full)
inactive: Potency [1] | Potency [2] | Potency [3] | Potency [4] | Potency [5] | Potency [6]

Cc1ccc(S(=O)(=O)OC[C@@H]2CN3[C@H](c4ccc(Br)cc4)[C@H](C)CC[C@H]3C(=O)O2)cc1
inactive: Potency [1] | Potency [2] | Potency [3] | Potency [4] | Potency [5] | Potency [6]

C=CCOC(=O)C(C(C)=O)[C@@H](NC(=O)OC)c1ccc(Cl)cc1 (stereo not given in full)
inactive: Potency [1] | Potency [2] | Potency [3] | Potency [4] | Potency [5] | Potency [6]

C[C@H]1Cc2c(-c3ccccc3)nc3c(c2CO1)CN(C(=O)Nc1cccc(C#N)c1)CC3
inactive: activity, negative = inhibition [1] -4.46% [at 1.12 µM] | Potency [2] | Potency [3] | Potency [4] | Potency [5] | Potency [6]

COc1ccc2c(c1)O[C@@H](c1ccc3c(c1)OCO3)[C@H](O)C2=O
inactive: Potency [1] | Potency [2] | Potency [3] | Potency [4] | Potency [5] | Potency [6]

CC1(OC(=O)C2CCCC2)C(=O)C=C2C=C(C3CC3)OC=C2C1=O (stereo not given)
inactive: Potency [1] | Potency [2] | Potency [3] | Potency [4] | Potency [5] | Potency [6]

COC(=O)N[C@@H](c1cccs1)C(C(C)=O)C(=O)OC (stereo not given in full)
inactive: Potency [1] | Potency [2] | Potency [3] | Potency [4] | Potency [5] | Potency [6]

COC(=O)[C@@]1(C=C2c3ccc(OC)cc3[C@@H](OC)[C@@H]2C)[C@@H]2C=CC[C@@H]21
inactive: Potency [1] | Potency [2] | Potency [3] | Potency [4] | Potency [5] | Potency [6]

CCN1C(=NCc2ccc3c(c2)OCO3)N[C@@H](c2ccccc2)[C@H](C(=O)OC)[C@H]1C
inactive: Potency [1] | Potency [2] | Potency [3] | Potency [4] | Potency [5] | Potency [6]

COc1ccc([C@]23Cc4cc(OC)c(OC)cc4[C@H](O2)C2=C(CC4(CCCCC4)OC2=O)O3)cc1
inactive: Potency [1] | Potency [2] | Potency [3] | Potency [4] | Potency [5] | Potency [6]

COC(=O)C[C@H]1c2ccccc2C2=C(C[C@@H](C)[C@H]3C(=O)N(c4ccccc4)C(=O)[C@@H]23)N1C(=O)OC
inactive: activity, negative = inhibition [1] 2.35% [at 1.12 µM] and 0.352% [at 1.12 µM] | Potency [2] | Potency [3] | Potency [4] | Potency [5] | Potency [6]

C=CC[C@](C)(Nc1ccc(OC)cc1)C(=O)OCC
inactive: Potency [1] | Potency [2] | Potency [3] | Potency [4] | Potency [5] | Potency [6]

CCN1C(=O)N[C@@H](c2cccc(C(F)(F)F)c2)[C@H](C(C)=O)[C@H]1C
inactive: Potency [1] | Potency [2] | Potency [3] | Potency [4] | Potency [5] | Potency [6]

CCC(=O)OC1(C)C(=O)C=C2C=C(c3ccsc3)OC=C2C1=O (stereo not given)
inactive: Potency [1] | Potency [2] | Potency [3] | Potency [4] | Potency [5] | Potency [6]

CCCCc1nc2c(c3c1C[C@H](C)OC3)CN(C(=O)C1CCCCC1)CC2
inactive: activity, negative = inhibition [1] -0.437% [at 1.12 µM] | Potency [2] | Potency [3] | Potency [4] | Potency [5] | Potency [6]

COc1ccc(OC[C@@H]2CC3[C@@H](CC[C@@H](C)[C@H]3c3ccc(Br)cc3)C(=O)O2)cc1 (stereo not given in full)
inactive: Potency [1] | Potency [2] | Potency [3] | Potency [4] | Potency [5] | Potency [6]

COCCN1C=C2C(=O)C(C)(OC(=O)c3cccs3)C(=O)C=C2C=C1CCCC(=O)OC (stereo not given)
inactive: Potency [1] | Potency [2] | Potency [3] | Potency [4] | Potency [5] | Potency [6]

CC=COC(=O)N[C@@H](c1ccccc1)[C@]1(C(C)=O)CCOC1=O
inactive: Potency [1] | Potency [2] | Potency [3] | Potency [4] | Potency [5] | Potency [6]

CC(CCN1CCCCc2nc(C)c(C)cc21)=NOC[C@@H](O)[C@H]1O[C@@H]2OC(C)(C)O[C@H]2[C@@H]1O
inactive: Potency [1] | Potency [2] | Potency [3] | Potency [4] | Potency [5] | Potency [6]

COC(=O)C1=C(C(=O)OC)[C@@H]2N(C)c3ccccc3[C@@]23C[C@@H](C(=O)OC)N(C(=O)NCCBr)C3=N1
inactive: Potency [1] | Potency [2] | Potency [3] | Potency [4] | Potency [5] | Potency [6]

C[C@@H]1CC[C@H]2C(=O)N(Cc3cccc([N+](=O)[O-])c3)C[C@@H](O)CN2[C@@H]1c1cccc(Br)c1
inactive: Potency [1] | Potency [2] | Potency [3] | Potency [4] | Potency [5] | Potency [6]

O=C1OCCC=C1C(O)CCc1ccccc1 (stereo not given)
inactive: Potency [1] | Potency [2] | Potency [3] | Potency [4] | Potency [5] | Potency [6]

CC#CCN1c2ccccc2[C@]23CCC(=O)N(Cc4cccc(C(F)(F)F)c4)C2=NC(C(=O)OC)=C(C(=O)OC)[C@H]13
inactive: Potency [1] | Potency [2] | Potency [3] | Potency [4] | Potency [5] | Potency [6]

COC(=O)C1=C(C(=O)OC)[C@@H]2N(C)c3ccccc3[C@@]23CCC(=O)N(Cc2ccco2)C3=N1
inactive: Potency [1] | Potency [2] | Potency [3] | Potency [4] | Potency [5] | Potency [6]

CCN1C(=NCCOC)N[C@@H](c2ccccc2)[C@H](C(=O)OC)[C@H]1C
inactive: Potency [1] | Potency [2] | Potency [3] | Potency [4] | Potency [5] | Potency [6]

COC(=O)N[C@H](CC(C)=O)c1cccc(F)c1
inactive: Potency [1] | Potency [2] | Potency [3] | Potency [4] | Potency [5] | Potency [6]

C=CC1(O)C(OC)=CC2C(=O)C1C(c1ccccc1)C2C (stereo not given)
inactive: Potency [1] | Potency [2] | Potency [3] | Potency [4] | Potency [5] | Potency [6]

CCOC(=O)CNC(=O)O[C@H]1C(=O)c2ccc(OC)cc2O[C@@H]1c1ccc2c(c1)OCO2
inactive: Potency [1] | Potency [2] | Potency [3] | Potency [4] | Potency [5] | Potency [6]

CC(C)=CCCC(C)=CCON=C1C[C@@H](O)[C@@H](O)[C@@H]2[C@H]3C(=O)N(C[C@@H]4CCCO4)C(=O)[C@@H]3CC[C@H]12
inactive: Potency [1] | Potency [2] | Potency [3] | Potency [4] | Potency [5] | Potency [6]

COC[C@@H](OC(C)=O)[C@H]1OCc2ccccc2[C@H]1C=Cc1ccccc1
inactive: Potency [1] | Potency [2] | Potency [3] | Potency [4] | Potency [5] | Potency [6]

CCN1C(=NCc2ccc3c(c2)OCO3)NC(CCc2ccccc2)C(C(=O)OC)=C1C (stereo not given)
inactive: Potency [1] | Potency [2] | Potency [3] | Potency [4] | Potency [5] | Potency [6]

CCOC(=O)CCN1C(=O)[C@@H]2[C@H]3[C@H](O)[C@H](O)CC(=NOCC(C)C)[C@@H]3CC[C@H]2C1=O
inactive: Potency [1] | Potency [2] | Potency [3] | Potency [4] | Potency [5] | Potency [6]

CCN1C(=NCc2cc(OC)c(OC)c(OC)c2)NC(c2ccccc2)C(C(=O)OC)=C1C (stereo not given)
inactive: Potency [1] | Potency [2] | Potency [3] | Potency [4] | Potency [5] | Potency [6]

O=S(=O)(CCc1ccccc1)c1ccccc1
inactive: Potency [1] | Potency [2] | Potency [3] | Potency [4] | Potency [5] | Potency [6]

COC(=O)N[C@@H](c1ccc2ccccc2c1)C(C(C)=O)C(=O)OC (stereo not given in full)
inactive: Potency [1] | Potency [2] | Potency [3] | Potency [4] | Potency [5] | Potency [6]

COC(=O)C1=C(C(=O)OC)[C@@H]2Nc3ccccc3[C@@]23C[C@@H](C(=O)OC)N(C(=O)COCc2ccccc2)C3=N1
inactive: Potency [1] | Potency [2] | Potency [3] | Potency [4] | Potency [5] | Potency [6]
